Experimental data reported in PubChem BioAssay (NCATS).
Results filed as inconclusive are left out. Entries that show only a call come without a potency. Values without a mark were called inactive. Activity calls are given as the source filed them. The call rests on the fitted dose curve; in most records, active means well fitted cell-killing curve with a large enough effect; inconclusive means small, poorly fitted or top-dose-only effect, or effect the other way; inactive means flat fitted curve, though single readings scatter. Where a SMILES comes first, the peptide text is derived from it. The star is where a group is joined. AFC = O=c1cc(C(F)(F)F)c2ccc(N*)cc2o1

Key:
Test in all cases: Primary qHTS to identify gynecologic anti-cancer compounds using libraries of approved drugs and bioactive compounds (AID 1345084); further: nearly all actives have a fitted effect of over 55% in size
Details in all cases: Gynecologic cancer cell panel viability, ATPlite luminescence, 48 h; series mostly up to 57.5 µM
PA-1 = test system: PA-1
How it was run: (§1)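 Five-point cytotoxicity, 48 h drug exposure at 37 C, 5% CO2, on cells seeded 16 h beforehand. ATP content read by ATPlite luminescence.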

SKOV3 = test system: SKOV3
How it was run: as §1

Tov-21-G = test system: Tov-21-G
How it was run: as §1

Tov112D = test system: Tov112D
How it was run: as §1
Potency means the concentration at half of the fitted maximal effect.

SMILES | Potency (PA-1) | Potency (SKOV3) | Potency (Tov-21-G) | Potency (Tov112D) | activity change, negative = cytotoxicity (PA-1) | activity change, negative = cytotoxicity (SKOV3) | activity change, negative = cytotoxicity (Tov-21-G) | activity change, negative = cytotoxicity (Tov112D)
COc1ccc(/C=C/C(=O)O[C@@H]2[C@@H](O)[C@H](C)O[C@@H](O[C@H]3[C@@H]4C=CO[C@@H](O[C@H]5O[C@@H](CO)[C@H](O)[C@@H](O)[C@@H]5O)[C@@H]4[C@@]4(CO)O[C@@H]34)[C@@H]2OC(C)=O)cc1 | inactive | inactive | inactive | inactive |  |  |  | 
COC(=O)C1=CO[C@@H](O[C@@H]2O[C@H](CO)[C@@H](O)[C@H](O)[C@H]2O)[C@H]2[C@@H]1C=C[C@@]21C=C([C@H](C)O)C(=O)O1 | inactive | inactive | inactive | inactive |  |  |  | 
C[C@@H]1C(=O)O[C@H]2C[C@]34[C@H]5C[C@@H](C(C)(C)C)[C@]36[C@@H](OC(=O)[C@H]6O)O[C@]4(C(=O)O5)[C@]21O | inactive | inactive | inactive | inactive |  |  |  | 
CC(=O)N[C@@H](Cc1c[nH]c2ccccc12)C(=O)N[C@@H](CCC(=O)O)C(=O)N[C@@H](Cc1cnc[nH]1)C(=O)N[C@@H](CC(=O)O)C(=O)Nc1ccc2c(C(F)(F)F)cc(=O)oc2c1 (Ac-WEHD-{AFC}) | inactive | inactive | inactive | inactive |  |  |  | 
COC(=O)C1=CO[C@@H](O[C@@H]2O[C@H](CO)[C@@H](O)[C@H](O)[C@H]2O)[C@@H]2C(CO)=CC[C@]12O | inactive | inactive | inactive | inactive |  |  |  | 
COc1ccc2nc(S(=O)(=O)Cc3ncc(C)c(OC)c3C)[nH]c2c1 | inactive | inactive | inactive | inactive |  |  |  | 
Cn1nc(C(C)(C)C)cc1C(=O)NC(Cc1cccc(Cl)c1)C(=O)NCC#N (configuration not stated) | inactive | inactive | inactive | inactive |  |  |  | 
C[C@@H]1CC[C@]2(C(=O)O[C@@H]3O[C@H](CO)[C@@H](O)[C@H](O)[C@H]3O)CC[C@]3(C)C(=CCC4[C@@]5(C)C[C@@H](O)[C@H](O)[C@@](C)(C(=O)O[C@H]6[C@H](O)C[C@@]7(C)C(CC[C@]8(C)C7CC=C7[C@H]9[C@](C(=O)O[C@@H]%10O[C@H](CO)[C@@H](O)[C@H](O)[C@H]%10O)(CC[C@@H](C)[C@@]9(C)O)CC[C@]78C)[C@@]6(CO)C(=O)O)C5CC[C@]43C)[C@@H]2[C@]1(C)O (some centres not stated) |  |  |  |  | 8.04% [at 6.55 µM] | 17.7% [at 6.55 µM] | 0.548% [at 6.55 µM] | 3.01% [at 6.55 µM]
COc1ccc2c(OC)c3ccoc3nc2c1OC | inactive | inactive | inactive | inactive |  |  |  | 
c1ccc(-c2csc(N3CCOCC3)n2)cc1 | inactive | inactive | inactive | inactive |  |  |  | 
COc1cc(/C=C/C=O)cc(OC)c1O[C@@H]1O[C@H](CO)[C@@H](O)[C@H](O)[C@H]1O | inactive | inactive | inactive | inactive |  |  |  | 
C=C1C(OC2OCC(O)C(O)C2O)CC2C(C)(C)C(O)CCC2(C)C1CC/C(C)=C\CO (configuration not stated) | inactive | inactive | inactive | inactive |  |  |  | 
CC1(C)CC[C@]2(C(=O)O[C@@H]3O[C@H](CO)[C@@H](O)[C@H](O)[C@H]3O)CC[C@]3(C)C(=CCC4[C@@]5(C)C[C@@H](O)[C@H](O)C(C)(C)C5[C@H](O)C[C@]43C)[C@@H]2[C@@H]1O (some centres not stated) | inactive | inactive | inactive | inactive |  |  |  | 
CC1(O)CCCC2(C)C1CCC13CC(CO)C(CCC12)C3 (configuration not stated) | inactive | inactive | inactive | inactive |  |  |  | 
COc1ccc(/C=C\C(=O)O)c(O[C@@H]2O[C@H](CO)[C@@H](O)[C@H](O)[C@H]2O)c1 | inactive | inactive | inactive | inactive |  |  |  | 
C=C1CC[C@@H]2[C@@](C)(CO[C@@H]3O[C@H](CO)C(O)[C@H](O)C3O)[C@H](O)CC[C@@]2(C)[C@@H]1CC/C(C)=C/CO (some centres not stated) |  |  |  |  | 7% [at 11.6 µM] | -9.26% [at 11.6 µM] | 4.35% [at 11.6 µM] | 4.42% [at 11.6 µM]
CS(=O)(=O)c1ccc(-c2nnc(/C=C/c3nnc(-c4ccc(C#N)cc4)o3)n2-c2ccccc2Cl)nc1 | inactive | inactive | inactive | inactive |  |  |  | 
CC/C=C\[C@H](O)[C@H](O)C1=C(C)C(=O)[C@]2(O1)C(=O)N[C@@](OC)(C(=O)c1ccccc1)[C@@H]2O | inactive | inactive | inactive | inactive |  |  |  | 
COc1ccc(C[C@H](N)C(=O)N[C@@H]2[C@H](O)[C@H](n3cnc4c(N(C)C)ncnc43)O[C@@H]2CO)cc1 | 1 µM (active) | 2.82 µM (active) | 4.47 µM (active) | 1.78 µM (active) |  |  |  | 
COc1cc(O)c2c(c1)C1=CC(O)C(O)CC1(C)OC2=O (configuration not stated) | inactive | inactive | inactive | inactive |  |  |  | 
CC1(c2nc3c(C(N)=O)cccc3[nH]2)CCCN1 (configuration not stated) | inactive | inactive | inactive | inactive |  |  |  | 
COC(=O)N[C@H](C(=O)N1[C@@H]2CC[C@@H](C2)[C@H]1c1nc2ccc(-c3ccc4c(c3)C(F)(F)c3cc(-c5cnc([C@@H]6CCC7(CC7)N6C(=O)[C@@H](NC(=O)OC)C(C)C)[nH]5)ccc3-4)cc2[nH]1)C(C)C | inactive | inactive | inactive | inactive |  |  |  | 
C[C@]12C[C@@H](O)[C@@H]3C[C@@]1(O[C@@H]1O[C@H](CO)[C@@H](O)[C@H](O)[C@H]1O)[C@]3(COC(=O)c1ccccc1)C(=O)O2 | inactive | inactive | inactive | inactive |  |  |  | 
